# “And” between values parts separate entries of the source, which are not always exact repeats. Equal entries are not always repeated. The source made the active and inactive calls. Rule for the calls: active = hit-call score of the fitted dose curve at least 0.9, where 1 is the maximum; inactive = score below 0.9.
# Read-out: Interleukin-8 (IL8), CXCL8 (gene 3576)
# Test: BSK_MyoF_IL8: BioMAP Diversity Plus: MyoF Assay for Interleukin-8 (IL8) Biomarker Activity (AID 2284261)
# Conditions: primary human lung fibroblasts
# Method: BSK_MyoF is a cell-based, multiplexed-readout assay that uses lung fibroblasts, […], with measurements taken at 24 hours after chemical dosing in a microplate: 96-well plate.BSK_MyoF_IL8 is an assay component measured in the BSK_MyoF assay. It measures IL-8 antibody related to regulation of gene expression using ELISA technology.Data from the assay component BSK_MyoF_IL8 was analyzed at the endpoint, BSK_MyoF_IL8, in the positive analysis fitting direction relative to DMSO as the negative control and baseline of activity. Using a type of binding reporter, gain or loss-of-signal activity can be used to understand protein changes. To generalize the intended target to other relatable targets, this assay endpoint is annotated to the 'cytokine' intended target family, where the subfamily is 'interleukins'.
# The levels of cell surface (or secreted, indicated by the prefix "s") biomarker endpoints were measured by ELISA. Overt cytotoxicity to cells in confluent adherent cultures (all systems other than the BT system) was assessed by measuring total protein levels using sulforhodamine B (SRB) staining in parallel cultures at the time of biomarker measurements, indicated as SRB endpoints. For proliferation assays for adherent cell types, individual cell types are cultured at sub-confluence and relative cell numbers quantified by SRB staining at time points optimized for each system (48 h: 3C and CASM3C systems; 72 h: BT and HDF3CGF systems; 96 h: SAg system). SRB was performed by staining cells with 0.1% SRB after fixation with 10% TCA and reading wells at 560 nm.Viability and proliferation of PBMC (T cells) was quantified by Alamar Blue reduction for the SAg and BT systems. For PBMC viability (referred to as PBMC Cytotoxicity within the assay endpoint names), cells were plated (75,000/well in a 96-well plate) and then chemical samples added for 1 h before addition of activators, SEB and TSST-1 (20 ng/mL final concentration each). Cells were incubated for 90 h. Then, Alamar Blue (20 uL/well) (Invitrogen, Cat DAL1100) was added for 6 h, and the plates were read with a fluorescence microplate reader at 546/580 nm (excitation/emission). For PBMC proliferation, cells were plated and activated as above but incubated for only 16 h prior to addition of Alamar Blue. Plates were read after 6 h.
SMILES,outcome,AC50
O=S(=O)(c1ccc(Cl)cc1)c1ccc(Cl)cc1,inactive,–
Nc1ncc([N+](=O)[O-])s1,inactive,–
Nc1ccc(-c2ccc(N)c(Cl)c2)cc1Cl,–,2.04 µM (active)
CCCCC(CC)CO[N+](=O)[O-] (stereo unspecified),inactive,–
O=Cc1cccc(Oc2ccccc2)c1,inactive,–
C(=NC1CCCCC1)=NC1CCCCC1,–,33.1 µM (active)
O=C(O)C(F)(F)C(F)(F)C(F)(F)C(F)(F)C(F)(F)C(F)(F)C(F)(F)C(F)(F)C(F)(F)C(F)(F)F,–,6.34 µM (active) and 6.43 µM (active)
COP(=S)(OC)Oc1ccc(Sc2ccc(OP(=S)(OC)OC)cc2)cc1,–,20 µM (active)
CCNc1nc(NC(C)(C)C)nc(SC)n1,inactive,–
O=C(O)CCC(F)(C(F)(F)F)C(F)(F)F,inactive,–
CC(C)CCCCCCOC(=O)c1ccccc1C(=O)OCCCCCCC(C)C,inactive,–
COP(=S)(OC)Oc1c(Cl)cc(C)cc1Cl,inactive,–
CC1(C)Cc2cccc(O)c2O1,inactive,–
Oc1ccc(-c2ccccc2)cc1,inactive,–
CCOC(=O)/C=C(C)/C=C/C[C@@H](C)CCCC(C)C,inactive,–
CCCCCCCCC(=O)NCc1ccc(O)c(OC)c1,inactive,–
COC[C@H](C)N(C(=O)CCl)c1c(C)csc1C,inactive,–
COC(=O)c1sccc1S(=O)(=O)NC(=O)Nc1nc(C)nc(OC)n1,inactive,–

SMILES,outcome,AC50
COP(=S)(OC)Oc1cc(Cl)c(Cl)cc1Cl,–,4.59 µM (active)
COc1cc(OC)nc(NC(=O)NS(=O)(=O)c2ncccc2C(=O)N(C)C)n1,inactive,–
ClC1=C(Cl)[C@]2(Cl)[C@H]3[C@H]([C@H]4C=C[C@H]3C4)[C@@]1(Cl)C2(Cl)Cl,–,2.92 µM (active)
Oc1c(I)cc(I)cc1I,–,3.55 µM (active)
OCc1ccco1,inactive,–
COP(=S)(OC)Oc1ccc(S(=O)(=O)N(C)C)cc1,inactive,–
O=[N+]([O-])c1ccc2c3c(cccc13)CC2,inactive,–
CCSC(C)CC1CC(=O)C(C(CC)=NOC/C=C/Cl)=C(O)C1 (stereo unspecified),inactive,–
CC(=O)C(Cl)C(=O)N(C)C (stereo unspecified),inactive,–
CCOP(=S)(OCC)Oc1ccc(S(C)=O)cc1 (stereo unspecified),inactive,–
ClC(Cl)=C(Cl)C(Cl)=C(Cl)Cl,–,15.1 µM (active)
Nc1cccc2ccccc12,–,11.4 µM (active)
O=C(OC1CCCCC1)c1ccccc1C(=O)OC1CCCCC1,–,5.72 µM (active)
NC(=S)Nc1ccccc1,inactive,–
CCOP(=S)(OCC)SCCS(=O)(=O)CC,inactive,–
BrCCBr,inactive,–
CC(C)c1ccc(CO)cc1,inactive,–
O=C(O)C(F)(F)C(F)(F)C(F)(F)C(F)(F)C(F)(F)C(F)(F)F,inactive,–

# Reference: PubChem BioAssay (EPA / NIEHS)
